Assay results as given in PubChem BioAssay (NCATS).
Results filed as inconclusive are left out. Active and inactive are the calls of the source. The call rests on the fitted dose curve; in most records, active means well fitted cell-killing curve with a large enough effect; inconclusive means small, poorly fitted or top-dose-only effect, or effect the other way; inactive means no such curve, though single readings can be large or run the other way.

experiment: Viability qHTS for spleen associated tyrosine kinase inhibitor (SYKi) drug resistant MV4-11 cells (AID 1963824); details: SYKi-resistant MV4-11 viability, CellTiter-Glo, 72 h; series mostly up to 45 µM; viability, % of control: at the top concentration; further: nearly all actives have a fitted effect of over 35% in size
In short: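 SYK inhibitor-resistant MV4-11 AML cells, 500 per well, added to predispensed compounds and incubated 72 hr at 37 C, 5% CO2. Viability measured by CellTiter-Glo luminescence after 10 min at room temperature.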
Potency means the concentration at half of the fitted maximal effect.

| Compound | Potency | viability, % of control |
| --- | --- | --- |
| CCCCCCCCn1cc(CN(CC)CC)c2cc(-c3cnc(N)nc3)ccc21 | 2.59 µM (active) | – |
| COc1ccc(/C=C/C(N)=O)cc1OC | – | 99.6% (inactive) |
| COc1cc2c(cc1OC)N1C(=O)C[C@]34C=CCN5CC[C@@H]2[C@@H](CC3)[C@]514 | 8.05 µM (active) | – |
| CC(=O)NC(Cc1ccccc1)C(=O)NC(C(=O)O)C(C)C (stereo not given) | – | 74.4% (inactive) |
| CC(=O)OC1C(OC(=O)c2ccccc2)C2C(C)(C)CCC(OC(C)=O)C2(C)C23CCC(C)(C2)C(=O)CC13 (stereo not given) | 10 µM (active) | – |
| C=C1C(=O)O[C@@H]2[C@H]1CCC(C)=C1CCC(=O)O[C@]12C | 2.59 µM (active) | – |
| CC[C@@H](Nc1c(Nc2cccc(C(=O)N(C)C)c2O)c(=O)c1=O)c1ccc(C)o1 | – | 69.7% (inactive) |
| C/C=C(/COC(=O)/C(C)=C/C)C(=O)OC/C=C/c1ccc(OC)cc1 | 12.8 µM (active) | – |
| CCC(C)C(=O)OC1CC(O)C23C4OCC5(C(O)CC2C1(C)C(O)O4)C3C(=O)C(O)C1(C)C(O)(c2ccoc2)CC2OC251 (stereo not given) | 0.432 µM (active) | – |
| COc1cc(CNC(=O)CCCC/C=C/C(C)C)ccc1O | 18.4 µM (active) | – |
| CN(C)CCCNc1c2ccccc2nc2c1[nH]c1ccccc12 | 0.731 µM (active) | – |
| C#Cc1cccc(Nc2ncnc3cc(OC)c(OC)cc23)c1 | 1.64 µM (active) | – |
| CSCC1OC(n2cnc3c(=O)[nH]cnc32)C(O)C1O (stereo not given) | – | 109% (inactive) |
| C/C=C/C=C/C(=O)O[C@@H]1C=C2COC(=O)[C@]2(O)[C@@]2(C)CCCC(C)(C)[C@H]12 | 16.1 µM (active) | – |
| O=C(/C=C/c1nc2ccccc2[nH]1)c1c(-c2ccccc2)c2cc(Cl)ccc2[nH]c1=O | 0.291 µM (active) | – |
| C=C1C(=O)O[C@@H]2C[C@@]3(C)CCCC(=C)[C@]3(O)C[C@H]12 | 2.59 µM (active) | – |
| Cc1nc2cc(-c3cc(F)cc(C#N)c3)ccc2s1 | – | 81.3% (inactive) |
| CC[C@H](CO)Nc1nc(Nc2cccc(-c3ccccn3)c2)c2ncn(C(C)C)c2n1 | 5.17 µM (active) | – |

| Compound | Potency | viability, % of control |
| --- | --- | --- |
| C[C@@H]1O[C@@H](O[C@H]2[C@H](O)[C@@H](O[C@@H]3O[C@H](CO)[C@@H](O)[C@H](O[C@@H]4O[C@H](CO)[C@@H](O)[C@H](O)[C@H]4O)[C@H]3O)[C@H](O[C@H]3CC[C@@]4(C)C(=CC[C@@H]5C4CC[C@@]4(C)C5C[C@@H]5OC6(CC[C@@](C)(CO[C@@H]7O[C@H](CO)[C@@H](O)[C@H](O)[C@H]7O)O6)[C@@H](C)[C@@H]54)C3)O[C@@H]2CO)[C@H](O)[C@H](O)[C@H]1O (stereo not given in full) | – | 94.3% [at 9.25 µM] (inactive) |
| CN(C)c1ccnc2sc3c(=O)n(N4CCCCCC4)cnc3c12 | 20.6 µM (active) | – |
| C#C[C@]1(O)CC[C@H]2[C@@H]3CCC4=C/C(=N/O)CC[C@@H]4[C@H]3CC[C@@]21CC | 25.9 µM (active) | – |
| O=C1CCc2cc(S(=O)(=O)Nc3cccc(Cl)c3)ccc2N1 | 16.4 µM (active) | – |
| CC1(C)NC2N(C1=O)c1ccccc1C2(O)CC(C(=O)O)n1cnc2ccccc2c1=O (stereo not given) | – | 95.7% [at 17.3 µM] (inactive) |
| COc1ccc(Oc2c(Cl)cnn(C3c4ccccc4-c4ccccc43)c2=O)cc1 | 14.6 µM (active) | – |
| Cc1ccc(NS(=O)(=O)c2cc3c(cc2Cl)CCC(=O)N3)cc1Cl | 9.2 µM (active) | – |
| CC1=C2CC(=O)C(C)CC/C=C(\C)CC2OC1=O (stereo not given) | – | 101% (inactive) |
| C=C1C[C@@]23CCC4[C@@](C)(CCC[C@@]4(C)C(=O)OC)C2CC[C@@H]1C3 (stereo not given in full) | 6.4 µM (active) | – |
| O=S(=O)(c1ccccc1)N(CC(F)(F)F)c1ccc(C(O)(C(F)(F)F)C(F)(F)F)cc1 | 8.2 µM (active) | – |
| C=C[C@]1(C)C[C@H](O)[C@H]2C(=C)C(=O)O[C@@H]2[C@H]1C(=C)CO | 14.6 µM (active) | – |
| COc1cccc(CNC(=O)Nc2nc(-c3ccncc3)cs2)c1 | 18.4 µM (active) | – |
| CC[C@H](/C=C/[C@@H](C)[C@H]1CC[C@H]2[C@@H]3CC=C4C[C@@H](O)CC[C@]4(C)[C@H]3CC[C@]12C)C(C)C | – | 108% [at 4.97 µM] (inactive) |
| CO[C@H]1/C=C/[C@@](C)(O)/C=C/C(=O)O[C@H](C)[C@@H](C)CC/C=C/1C | 12.8 µM (active) | – |
| CCOc1ccc(S(=O)(=O)N2CCCCCC2)c2ccccc12 | 20.6 µM (active) | – |
| COc1ccc2c(c1O)OC(C)(C)c1c-2ccc2c1C(=O)N(c1ccc(C(=O)c3ccccc3)cc1)C2=O | – | 76.1% (inactive) |
| CCC[C@@H]1C[C@@H](C(=O)N[C@@H]([C@H]2O[C@H](SC)[C@H](OP(=O)(O)O)[C@@H](O)[C@H]2O)[C@H](C)Cl)N(C)C1 | – | 95.1% [at 17.3 µM] (inactive) |
